Measurements as given in PMC4336329 (PLoS ONE, 2015).
Among all 310,000 compounds or so, about 2,200 (0.71%) showed an effect of 50% or more. Effects have a minus sign here. This is one part of a sample in which strong results are shown more often than they occur.

Target: human ether-à-go-go-related gene (hERG) potassium channel (human, UniProt Q12809)
Experiment: primary screen, population patch clamp on CHO cells stably expressing hERG; higher = less effect of the substance

Chain of human ether-à-go-go-related gene (hERG) potassium channel (Q12809 whole entry, looked up): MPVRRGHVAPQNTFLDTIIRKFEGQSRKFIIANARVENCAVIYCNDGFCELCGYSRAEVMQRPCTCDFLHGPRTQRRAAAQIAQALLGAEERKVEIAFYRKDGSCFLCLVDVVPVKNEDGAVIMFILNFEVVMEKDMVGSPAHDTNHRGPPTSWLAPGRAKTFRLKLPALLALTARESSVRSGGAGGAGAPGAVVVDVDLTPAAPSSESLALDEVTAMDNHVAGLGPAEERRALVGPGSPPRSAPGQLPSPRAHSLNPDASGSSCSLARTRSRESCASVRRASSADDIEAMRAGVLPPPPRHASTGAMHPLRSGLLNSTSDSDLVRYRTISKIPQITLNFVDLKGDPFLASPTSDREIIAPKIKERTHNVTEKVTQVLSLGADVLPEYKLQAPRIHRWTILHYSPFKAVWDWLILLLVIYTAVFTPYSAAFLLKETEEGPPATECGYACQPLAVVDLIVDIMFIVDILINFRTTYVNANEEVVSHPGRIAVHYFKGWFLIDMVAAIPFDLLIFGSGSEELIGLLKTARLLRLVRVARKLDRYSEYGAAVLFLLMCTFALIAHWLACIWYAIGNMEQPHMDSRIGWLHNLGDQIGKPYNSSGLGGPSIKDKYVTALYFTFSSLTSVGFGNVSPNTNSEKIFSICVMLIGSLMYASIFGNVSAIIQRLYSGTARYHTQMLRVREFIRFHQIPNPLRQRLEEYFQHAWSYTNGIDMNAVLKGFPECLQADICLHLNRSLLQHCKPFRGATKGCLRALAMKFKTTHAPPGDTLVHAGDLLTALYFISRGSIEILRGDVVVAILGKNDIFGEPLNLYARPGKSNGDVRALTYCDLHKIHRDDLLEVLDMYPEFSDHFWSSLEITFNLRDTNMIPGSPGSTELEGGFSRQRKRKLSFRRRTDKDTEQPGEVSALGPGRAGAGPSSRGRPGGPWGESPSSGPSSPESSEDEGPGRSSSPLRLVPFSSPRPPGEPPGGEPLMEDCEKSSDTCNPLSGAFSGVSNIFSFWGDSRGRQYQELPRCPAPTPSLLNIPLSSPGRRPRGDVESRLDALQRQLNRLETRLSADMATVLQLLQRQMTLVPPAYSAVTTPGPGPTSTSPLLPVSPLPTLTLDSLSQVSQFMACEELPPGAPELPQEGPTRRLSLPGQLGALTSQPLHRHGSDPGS

SMILES	hERG current change (%, negative = inhibition) at 1uM [%]
Cc1cccc(NC(=O)CNC(=O)COc2cc(F)ccc2[N+](=O)[O-])c1C	15.4
NC(=O)CCCn1c(C(=O)c2ccc(Cl)cc2)c2ccc(C(F)(F)F)cc2[n+]1[O-]	-80.1
CCOc1ccc(CNCCc2ccc3c(c2)OCO3)cc1	-52.6
Cc1ccc(S(=O)(=O)Nc2ccc3c(c2)nc(CCN2CCOCC2)n3C)cc1	6.29
Nc1cccc(Cl)c1N1CCOCC1	9
O=S(=O)(Nc1ccc(Cl)cn1)c1ccc(Cl)cc1	16.8
CCOC(=O)C1CCCN(Cc2nc(N)nc(Nc3ccc(OC)cc3)n2)C1 (stereo not drawn)	-67.8
CN(C)CCCNc1ncc(C(F)(F)F)cc1Cl	10.3
O=C(CCCc1ccccc1)c1ccccc1	19.4
Oc1ccc(/C=N/Nc2ccc(C(F)(F)F)cn2)cc1	7.84
COc1ccc(C(=O)NC(=S)N2CCCCC2)cc1[N+](=O)[O-]	5.8
O=C(Nc1ccccc1C(=O)N1CCCC1)c1ccc(Cl)cc1Cl	10.3
COc1ccccc1/C=c1\sc2nc(-c3ccco3)nn2c1=O	17.5
CCOC(=O)c1sc2nc(C)nc(NCc3ccc(Cl)cc3)c2c1C	-89.6
C=C(C)CNC(=O)CCc1nnc(C2(c3ccc(Cl)cc3)CCC2)o1	12.3
O=C(CCCOc1ccc(Cl)cc1)NC1CCCCC1	12.5
CN=C1S/C(=C\c2ccc(O)c(OC)c2)C(=O)N1C	14
O=C(O)C1CC=CCC1C(=O)N1CCCC1 (stereo not drawn)	-1.33
COc1ccc(-c2cc(C(=O)N3CCN(c4ccccc4F)CC3)c3ccccc3n2)c(OC)c1	4.75
COc1ccc2[nH]cc(CCNC(=O)CCC3CCCCC3)c2c1	1.77
C/C(=N\O)c1ccc2c(c1)OCCO2	12.6
CN1CCN(NC(=O)c2ccccc2F)CC1	11.7

SMILES	hERG current change (%, negative = inhibition) at 1uM [%]
Cc1ccccc1[C@]1(C)ON(c2ccccc2C(F)(F)F)C1=O	14.2
O=C(c1cc(F)c(F)cc1Cl)N1CCN(c2ccc([N+](=O)[O-])c3ncccc23)CC1	-53.6
Cc1ccc(-c2nc3ccccc3[nH]2)cc1NC(=S)NC(=O)c1ccccc1Br	8.3
CCOC(=O)c1nnn(-c2nonc2N)c1-c1ccc(F)cc1	13.5
COc1cc(C(=O)NC2CCN(Cc3ccccc3)CC2)cc(Cl)c1OC	-1.24
Cc1cccn2c(=O)c3cc(C(=O)NC4CCCC4)c(=N)n(Cc4ccc(F)cc4)c3nc12	-19.4
CC(CN1CCOCC1)OC(=O)C1COc2ccccc2O1.Cl (stereo not drawn)	7.15
Cc1oc(-c2ccc(Cl)cc2)nc1CN1CCCC(C(=O)N2CCOCC2)C1 (stereo not drawn)	-32.9
COc1ccccc1C(=O)Nc1ccc2nc3n(c(=O)c2c1)CCCC3	-2.02
Cc1ccc(CNC(=O)c2cc3c(=O)n4ccccc4nc3n(CC3CCCO3)c2=N)cc1 (stereo not drawn)	-85.7
COc1ccc[nH]c1=O	1.28
O=C(Cn1c(=O)c(C(F)(F)F)nc2ccccc21)N1CCC2(CC1)OCCO2	-0.212
CCOc1ccc(S(=O)(=O)n2nc(C)cc2C)cc1	13.8
Cc1ccccc1CNC1CCCCC1.Cl	2.15
COc1cccc(CCNC(=O)c2ccc(OC)c(OC3CCN(C(C)C)CC3)c2)c1	-2.35
COc1ccc(N2CCN(CCCNC(=O)Nc3ccccc3)CC2)cc1	-50.5
Cc1ccccc1N1CCN(Cc2nc(Cc3ccccc3)no2)CC1	8.68
Brc1ccc(C=Nc2ccc(Nc3ccccc3)cc2)s1	14.7
Cn1cc([N+](=O)[O-])c(C(=O)NC2CCCCCC2)n1	15.5
O=C(c1ccc(Cl)cc1)C1CCCN(Cc2ccc3nonc3c2)C1 (stereo not drawn)	0.831
COc1ccc([N+](=O)[O-])cc1N(CC(=O)N1CCCC1)S(C)(=O)=O	10.2
Cc1ccc(C(=O)N/C(=C/c2ccc(-c3ccc(Br)cc3)o2)C(=O)NC2CCS(=O)(=O)C2)cc1 (stereo not drawn)	3.65

SMILES	hERG current change (%, negative = inhibition) at 1uM [%]
Cc1cccc(NC(=O)c2cc3c(=O)n4ccccc4nc3n(CC(C)C)c2=N)c1	-52.2
COC(=O)c1cc(S(=O)(=O)NCC2CCN(Cc3ccc(Cl)cc3)CC2)c[nH]1	-59.6
CC(C)C(=O)N1CCN(c2ccccc2NC(=O)c2ccc([N+](=O)[O-])o2)CC1	-23.5
Cc1ccc(C(=O)NC2CCCN(c3ccc(C(F)(F)F)cn3)C2)cn1 (stereo not drawn)	2.48
CC(C)C[C@H](NC(=O)c1[nH]cnc1C(=O)N[C@@H](Cc1ccccc1)C(=O)OCc1ccccc1)C(=O)OCc1ccccc1	10.2
O=C(N=C1SCC(=O)N1c1ccccc1)c1ccco1	-1.23
CC(=O)Nc1ccc(N/C=C(\C#N)S(=O)(=O)c2ccc(Cl)cc2)cc1	11.1
COc1ccc(Cl)cc1C(=O)Nc1ccc2nc3n(c(=O)c2c1)CCCC3	-51.8
COc1ccccc1N1CCN(C(=O)C(OC(C)=O)c2ccccc2)CC1 (stereo not drawn)	11.8
O=C(C1CCC(=O)N1Cc1cccnc1)N1CCN(c2ccc(F)cc2)CC1 (stereo not drawn)	10.5
CCCn1c(=N)n(CC(O)COc2ccc(C)cc2)c2ccccc21.Cl (stereo not drawn)	-68
CCOc1ccc(-c2cc(C)[n+](CCN(CC)CC)c(-c3ccc(OCC)cc3)c2)cc1.[O-][Cl+3]([O-])([O-])[O-]	-19.3
c1ccc(-c2nc(N3CCCCCC3)c3ccccc3n2)nc1	-82.3
CCn1c(C)[n+](CCOCC[n+]2c(C)n(CC)c3cc(Cl)c(Cl)cc32)c2cc(Cl)c(Cl)cc21.[I-]	8.45
Cc1cc(C(=O)N2CCN(c3ccc([N+](=O)[O-])cc3)CC2)co1	-64.7
CC(C)(C)n1ncc2c(=O)n(Cc3cccc(Cl)c3)cnc21	-10.1
Cc1cccc(NC(=O)CSc2cccc3cccnc23)c1C	13.9
Cn1c(N2CCN(S(=O)(=O)c3ccc(Cl)cc3)CC2)nc2ccccc21	-23.2
Cc1ccc(CCN2CC(C(=O)NCCCN3CCOCC3)CC2=O)cc1 (stereo not drawn)	16.5
CCCCCCCC[n+]1cccc2c3ccccc3ccc21.[I-]	-92
Cc1ccc(CN2CCN(Cc3nc4ccccc4nc3C)CC2CCO)cc1 (stereo not drawn)	-65.3
Cc1ccccc1N(C(=O)Cc1cccs1)C(C(=O)NC1CCCCC1)c1cn(C)nc1C (stereo not drawn)	-0.242

SMILES	hERG current change (%, negative = inhibition) at 1uM [%]
CN1CCCN(C(=O)c2ccc(Br)s2)CC1	1.6
COc1cccc(CN2CCN(CCCc3ccccc3)C(CCO)C2)c1O (stereo not drawn)	-41.8
O=C1C2CCCN2C(=O)N1CCCCN1CCN(c2ccccc2)CC1 (stereo not drawn)	1.66
CCCc1[nH]n(-c2nc3ccccc3s2)c(=O)c1C=NCCN1CCOCC1	-4.58
Cc1ccc(C(=O)N/C(=C\c2ccccc2)C(=O)NCCN2CCOCC2)cc1	-38.7
Cc1ccc(S(=O)(=O)N(CC(=O)O)Cc2ccccc2F)cc1	6.83
O=C(NCCN1CCOCC1)/C(=C\c1ccc(F)cc1)NC(=O)c1ccccc1	-51.7
COc1ccc2[nH]c(CN3CCN(CC(C)C)C(CCO)C3)c(C)c2c1 (stereo not drawn)	5.18
Cc1ccc(Cl)cc1N1CCN(C(=O)Cc2cn(C)c3ccccc23)CC1	13.8
O=C(CSc1ccccc1)Nc1nnc(COc2ccc(Cl)cc2)s1	3.34
O=C(Nc1ccnn1C1CCN(CCCC2CCCC2)CC1)c1ccccc1	-60.9
NC(=O)COC(=O)c1ccc(Oc2ccccc2)cc1	4.12
O=C(CNC(=O)C12CC3CC(CC(C3)C1)C2)NC1=NCCS1	12.3
Cc1ccc(N2CCN(CCCCN3C(=O)C4CCCN4C3=O)CC2)cc1.Cl (stereo not drawn)	-3.91
CN(Cc1ccccc1)C(=O)c1ccc(NC2=NC3CS(=O)(=O)CC3S2)cc1 (stereo not drawn)	-3.47
Cc1ccc(CSc2nnc3ccc(-c4ccncc4)nn23)cc1	-3.17
CCOCCCNC(=O)CNC(=S)N(Cc1ccccc1F)C1CCCCC1	-6.79
Cc1ccccc1CC1(CO)CCCN(C(=O)c2ccccc2N(C)C)C1 (stereo not drawn)	10.9
c1ccc2oc(SCc3cn4ccccc4n3)nc2c1	-12.5
O=C(CCN1C(=O)/C(=C/c2ccc(F)cc2)SC1=S)NNC(=O)c1cccnc1	1.06
CCOc1ccc(N2C(=O)CC(NCCNc3ccc([N+](=O)[O-])cn3)C2=O)cc1 (stereo not drawn)	-37.8
